Compounds without any hit were thinned out: in the full panel of roughly 83,000, 20% have a hit.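 Testing used 96-well plates and a 48-hour single-concentration exposure. Example: -40 means 40% of the starting cells died.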 Unmarked numbers belong to inactive results. Active and inactive are the calls of the source. How the source made its calls: active means growth percent below 10; inactive means the rest.
Each molecule was assayed on HL-60(TB) leukemia (assay: NCI-60 one-dose screen, 48 h (100 = growth as untreated, 0 = no growth, -100 = all killed)). Details: 10 µM unless noted.
In the case of COc1ccc(/C=N\NC(=O)c2cnn(CC(O)c3ccccc3)c2N)cc1OCc1ccc(Cl)cc1 (configuration not stated), the growth is reported as 99.7%. For O=[N+]([O-])c1ccc(NC(=S)NNC(=S)Nc2ccc(Br)cc2)cc1, the growth was 93.1%. COc1ccc2[nH]cc(-c3nc(N)nnc3-c3cn(C)c4ccc(Br)cc34)c2c1 was tested, and the growth was -26.6% (active). In the case of O=C1Nc2cc(Cl)ccc2/C1=C\c1ccc(OCc2ccc(Br)cc2F)cc1, the growth is reported as 66.2%. With CS(=O)(=O)c1ccc(-c2nn(-c3ccccc3)cc2/C=C/C(=O)c2ccc(Br)cc2)cc1 the growth was 51.9%. Cn1c(SCC(=O)c2ccco2)nc2ccccc2c1=O showed a growth of 98.3%. O=C1NC(=O)c2c1c1c3ccccc3ccc1c1[nH]c3ccccc3c21 was tested, and the growth was 16.8%. Work on Clc1ccc2oc3c(OCCCn4ccnc4)c4ccccc4nc3c2c1 yielded a growth of 73.1%. In the case of Nc1cc(-c2c[nH]c3ccc(Br)cc23)nc2cc(-c3c[nH]c4ccc(Br)cc34)nn12, the growth is reported as 9.1% (active). For CC(=O)Nc1cccc(-n2cnc3cc(-c4ccc(O)cc4)ccc32)c1, the growth was 6.68% (active). With COc1cccc(-c2nn(-c3ccccc3)cc2-c2ccnc(N3CCN(C(=O)Nc4ccc(F)cc4)CC3)c2)c1 the growth was 11.2%. Molecule CCOC(=O)Nc1ccc2c(ccn2C(=O)c2cccc(F)c2)c1 has a growth of 12.3%. For Oc1cccc2ccc(-c3nnc(SCc4ccc(O)c5ncccc45)o3)nc12, the growth was 13.7%. Molecule CC[C@H](CC[C@@H](C)[C@H]1CC[C@H]2[C@@H]3CC(=O)C4=CC(=O)/C(=C/c5ccc([N+](=O)[O-])cc5)C[C@]4(C)[C@H]3CC[C@]12C)C(C)C has a growth of 83.5%. Cc1ccc2c(n1)C(=O)C(Cl)=C(Nc1ccc(C(=O)OC(C)(C)C)cc1)C2=O was tested, and the growth was 4.87% [9.25 µM] (active). CCCCCCOC(=O)c1cc(-c2ccc(F)cc2)nc2ccccc12 was tested, and the growth was 77.8%. For Cn1cc(-c2nnc(N)nc2-c2c[nH]c3ccc(F)cc23)c2cc(F)ccc21, the growth was 61.7%. In the case of COc1ccc2c(c1)c(-c1nc(N)nnc1-c1c[nH]c3ccccc13)cn2C, the growth is reported as 3.5% (active). For COc1ccc(C(C)=C(c2ccc(OCCN3CCCCCC3)cc2)c2ccc(OCCN3CCCCCC3)cc2)cc1, the growth was -46.9% (active). Molecule O=C(O)CC1CCN(c2ccc3nnc(Cl)n3n2)CC1 has a growth of 104%. COc1ccc2c(c1)c(-c1nnc(N)nc1-c1cn(C)c3ccccc13)cn2C showed a growth of 72.6%. With O=C(NNc1nc2cc(F)ccc2n2c(CN3CCCC3)ccc12)c1cnccn1 the growth was -30.9% (active). In the case of CN(C)S(=O)(=O)c1ccc(-c2nc(C(Cl)Cl)nc3cc(-c4ccc(F)cc4)nn23)cc1, the growth is reported as 6.96% (active). In the case of CCCC(=O)NC(c1cccnc1)c1cc(C)c2cccnc2c1O (configuration not stated), the growth is reported as 1.38% (active). In the case of Cc1ccc(Nc2ncnc3c2c(C)nn3-c2ccc([N+](=O)[O-])cc2)cc1, the growth is reported as 96.7%. With COc1ccc(C2CC(c3cccc(OCCCCOc4cccc(C5=NN(C(C)=O)C(c6ccc(OC)cc6)C5)c4)c3)=NN2C(C)=O)cc1 (configuration not stated) the growth was 46.2%. For N#Cc1c(-c2cccs2)c(C#N)c(=O)n(Cc2nc3ccccc3[nH]2)c1N, the growth was 108%. In the case of CCCCCc1ccc(S(=O)(=O)Nc2cc(-c3csc(NC(=O)CN4CCN(C)CC4)n3)ccc2N2CCN(C)CC2)cc1, the growth is reported as -48.8% (active). N#Cc1nc(-c2ccccc2)oc1S(N)(=O)=O gave a growth of 27.1%. Molecule O=C(COc1cccc2cccnc12)Nc1ccc(C(=O)/C=C/c2ccc(Cl)cc2)cc1 has a growth of 64.4%. COc1ccc(-c2nc3cc(Cl)c(Cl)cc3n2CC(=O)N=Nc2c(O)[nH]c3ccc(Br)cc23)cc1 showed a growth of 80.2%. For CN(c1ccc(Cl)cc1)S(=O)(=O)c1ccc(-c2cnc(C3CC3)o2)cc1, the growth was -15.9% (active). For O=C1[C@@H]2Cc3c([nH]c4ccccc34)[C@@H](c3ccc(Cl)cc3)N2C(=O)CN1C1CCN(Cc2ccccc2)CC1, the growth was -9.39% (active). For CCOc1ccc2nc(NC(=O)c3ccc(C(F)(F)F)cc3)sc2c1, the growth was 93.9%. Cc1ccc(-c2cc(-c3ccc(N(C)C)cc3)n3c(n2)nc2ccccc23)cc1 showed a growth of 67.1%. CCCn1cnc2c(c1=N)C(c1ccc(Cl)cc1)c1sc3c(CC)cccc3c1O2 (configuration not stated) was tested, and the growth was 0.217% (active). CCCN1C=C/C(=C\C(=O)n2ccc3ccccc32)c2ccccc21 was tested, and the growth was 87.4%.
